GPR151 activ: activators of human GPR151 | PathHunter beta-arrestin GPR151 cells, luminescence | activation, % at 11.2 µM | Q8TDV0 | hit rate 1% among 650,000; in the data active means activation above about 4.9%
TEAD-YAP block: TEAD-YAP interaction inhibition; AID 1259422; inhibition, % at 9.12 µM; hit rate 1.4% among 640,000; HEK-TIYL cells, TEAD-Gal4/YAP UAS-luciferase luminescence; in the data active means inhibition above about 32%
MITF primary: blocks human microphthalmia-associated transcription factor; O75030; AlphaScreen MITF homodimerization, bead proximity signal; inhibition, % at 2.6 µM; hit rate 0.91% among 650,000; AID 1259374; in the data active means inhibition above about 50%
FBW7 activator: human FBW7 E3 ligase activation, primary screen | AlphaScreen FBW7–phospho-cyclin E peptide binding, activator screen | Q969H0 | normalized activity (activation), % at 26.1 µM | hit rate 0.13% among 650,000; in the data active means normalized activity above about 1.9%;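 further: purified mutant Fbw7 with reduced substrate affinity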
GPR151 confirm: confirmation of human GPR151 activators. shares compounds with GPR151 activ. GPR151 PathHunter beta-arrestin cells, luminescence, 90 min; % of EA-reagent control over plate median. activation, % at 11.2 µM. 6,700 tested, under 10 active. AID 1508609;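 active means mean percent activation across replicates above the confirmation screen cutoff of 4.91%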
GPR119 ag: counter-screen for GPR151 activators: effect on human GPR119. shares compounds with GPR151 activ. GPR119 PathHunter beta-arrestin cells, luminescence, 90 min; 0 = compound-well median, 100 = enzyme-acceptor control. activation, % at 11.2 µM. hit rate 0.3% among 6,700. AID 1508611;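 active means mean percent activation in the counterscreen above 29.09%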;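 further: counterscreen on off-target GPR119 to flag nonselective hits from the GPR151 activator screen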
Target sequence (Q8TDV5 whole entry, looked up): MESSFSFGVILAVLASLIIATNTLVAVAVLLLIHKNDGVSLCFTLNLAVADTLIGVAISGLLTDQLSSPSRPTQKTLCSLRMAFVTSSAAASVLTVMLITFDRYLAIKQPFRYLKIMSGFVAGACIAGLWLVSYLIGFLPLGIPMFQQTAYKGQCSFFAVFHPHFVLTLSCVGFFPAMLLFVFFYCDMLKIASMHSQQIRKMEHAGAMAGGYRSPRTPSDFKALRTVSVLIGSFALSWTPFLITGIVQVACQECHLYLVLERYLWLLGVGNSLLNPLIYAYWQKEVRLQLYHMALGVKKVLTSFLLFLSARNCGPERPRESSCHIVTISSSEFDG
Of the large screens only hits and unclear results are named; the others gave an inactive call (follow-up assays come after a bar, where shown); ! = not confirmed by another sample. The list is not random: actives were taken first. Their share in the collection is about 3.5%.

COc1ccc2c3c(cccc13)C(=O)N(O)C2=O	none
COc1ccc2cc(CN(CCCO)C(=O)c3ccc(C)cc3)c(=O)[nH]c2c1	GPR151 activ 5.5 | GPR151 confirm inactive | GPR119 ag inactive
CSc1ncc(Cl)c(C(=O)Nc2ccc(C)c(C)c2)n1	GPR151 activ 9.9 | GPR151 confirm inactive | GPR119 ag inactive
Cc1ccc(Nc2c([N+](=O)[O-])c(=O)oc3ccccc23)cc1	none
O=C1CC(c2nc3ccccc3n2Cc2ccccc2F)CN1c1ccccc1 (stereo not given)	GPR151 activ 8.8 | GPR151 confirm inactive | GPR119 ag inactive
COc1ccc(-c2cc(C(F)(F)F)n3ncc(C(=O)Nc4ccccc4C)c3n2)cc1OC	none
Cc1cccc(-c2cc(C(=O)Nc3ccc(F)c([N+](=O)[O-])c3)c3ccccc3n2)c1	GPR151 activ 5.7 | GPR151 confirm inactive | GPR119 ag inactive
O=C(NCCOc1ccccc1)c1ccnc(-c2csc3ccccc23)c1	GPR151 activ 4.9 | GPR151 confirm inactive | GPR119 ag inactive
CCOc1ccc(/C=C2\Oc3c(ccc(O)c3CN3CCN(CCO)CC3)C2=O)cc1	none
CN1CCN(CCCCOc2ccccc2C=O)CC1	none
CCOC(=O)/C(N=Nc1sc(C(=O)OCC)c(C)c1C(=O)OCC)=C(\O)CCl	GPR151 activ 6.7 | GPR151 confirm inactive | GPR119 ag inactive
CCOc1ccc(NS(=O)(=O)c2c(F)cccc2F)cc1OCC	none
O=C(CSc1nnnn1C1CCCC1)N1CCOCC1	none
Nc1nnc(SCC(=O)OCC(=O)Nc2ccc(Br)cc2F)s1	GPR151 activ 6.2 | GPR151 confirm inactive | GPR119 ag inactive
Cc1ccc(OCC(=O)Nc2cc(-c3nc4cc(C(C)C)ccc4o3)ccc2Cl)cc1	none
COc1cc([N+](=O)[O-])cc2c1NC(c1cccnc1)C1CC=CC21 (stereo not given)	GPR151 activ 5.2 | GPR151 confirm inactive | GPR119 ag inactive
CC(=O)N(C)c1nc(-c2ccccc2)ccc1C(=O)NCC1COc2ccccc2O1 (stereo not given)	GPR151 activ 10.9 | GPR151 confirm inactive | GPR119 ag inactive
COc1cc(Nc2nc(SCC(=O)Nc3cc(C)[nH]n3)nc3ccccc23)cc(OC)c1	none
Cc1ccccc1CN1CCN(Cc2ccn[nH]2)CC1CCO (stereo not given)	GPR151 activ 6.0 | GPR151 confirm inactive | GPR119 ag inactive
CCCC(=O)Nc1nnc(-c2ccc(Cl)s2)o1	none
COc1ccccc1CN1CCNC(=O)C1CC(=O)NCc1csc(C)n1 (stereo not given)	GPR151 activ 5.8 | GPR151 confirm inactive | GPR119 ag inactive
CCC(=O)NNC(=S)NC(=O)c1ccc([N+](=O)[O-])cc1	none
Fc1ccc(OCc2nn3c(-c4ccncc4)nnc3s2)cc1	GPR151 activ 6.1 | GPR151 confirm inactive | GPR119 ag inactive
COc1ccc([C@@H](C)NC(=O)CCC2(Cc3ccc(C)cc3)CCC(=O)N2)cc1 (stereo not given in full)	none
Cn1nc(CC(=O)Nc2ccccc2Br)c2ccccc2c1=O	none
O=C(CCNS(=O)(=O)c1ccc(Br)cc1)NCCc1ccccc1	none
COc1ccccc1N1CCN(CCN2CCN(C)CC2)CC1	GPR151 activ 13 | GPR151 confirm inactive | GPR119 ag inactive
CN(C)c1ccc(C2NC(=S)NC3=C2N2CCC3CC2)cc1 (stereo not given)	none
CCc1nn(CC(=O)NCCN(C)C2CCCCC2)c(=O)c2cc3sc(C)cc3n12	GPR151 activ 8.6 | GPR151 confirm inactive | GPR119 ag inactive
CCOC(=O)c1c(NC(=O)CSc2nnc(CNC(=O)c3ccccc3OC)n2-c2cccc(C(F)(F)F)c2)sc2c1CCC2	none
O=C(NCC1CCCN(C2CCOCC2)C1)c1ccc(-c2ccccc2)cc1 (stereo not given)	none
Cc1ccc(NC(=O)NC23CC4CC(CC(C4)C2)C3)cc1	GPR151 activ 5.6 | GPR151 confirm inactive | GPR119 ag inactive
COC(=O)CCC(C)C1CCC2C3CC[C@@H]4C[C@H](O)CC[C@]4(C)C3C[C@H](O)[C@]12C (stereo not given in full)	GPR151 activ 6.4 | GPR151 confirm inactive | GPR119 ag inactive
CCOCCn1c(=NC(=O)C2CC2)sc2cc(S(C)(=O)=O)ccc21	GPR151 activ 8.7 | GPR151 confirm inactive | GPR119 ag inactive
COc1ccc2nc(NC(=O)Cn3cnc4scc(-c5ccccc5)c4c3=O)sc2c1	none
Cc1nc(SCC(=O)NNC(=O)c2cccs2)n[nH]1	GPR151 activ 5.8 | GPR151 confirm inactive | GPR119 ag inactive
COc1ccc(CCNc2nc(Nc3ccc(-n4ccnc4)cc3)ncc2C)cc1	GPR151 activ 4.9 | GPR151 confirm inactive | GPR119 ag inactive
O=C(NCCCNCCCNC(=O)/C(=N/O)c1ccccc1)/C(=N/O)c1ccccc1	GPR151 activ 5.4 | GPR151 confirm inactive | GPR119 ag inactive
N#CCCn1cc(C=O)c(-c2ccc(-c3ccccc3)cc2)n1	GPR151 activ 5.5 | GPR151 confirm inactive | GPR119 ag inactive
COCC(=O)N1CCCc2ccc(NS(=O)(=O)c3cc(C)ccc3C)cc21	GPR151 activ 6.8 | GPR151 confirm inactive | GPR119 ag inactive
O=C(NC1(c2ccc3c(c2)OCO3)CCCC1)c1ccc(CN2CCOCC2)o1	none
Cc1cccc(C(=O)Nc2c(C(=O)N3CCCCC3)cnn2-c2ccccc2)c1	none
CCCS(=O)(=O)c1ncc(Cl)c(C(=O)Nc2cccc(C)c2)n1	GPR151 activ 7.4 | GPR151 confirm inactive | GPR119 ag inactive
Cc1cccc(N2CCN(S(=O)(=O)c3ccc4c(c3)C(C)(C)C(=O)N4C)CC2)c1C	none
COc1ccc(C2Nc3ccccc3NC3=C2C(=O)CC(c2ccc(Cl)cc2)C3)cc1OC (stereo not given)	none
Cc1nc(CN(C)Cc2ccc(C(=O)NCc3ccccc3Cl)c(=O)[nH]2)cs1	GPR151 activ 5.2 | GPR151 confirm inactive | GPR119 ag inactive
Nc1ccc(-c2nnn(CC(=O)Nc3ccc(C4CCCCC4)cc3)n2)cc1	GPR151 activ 8.1 | GPR151 confirm inactive | GPR119 ag inactive
O=C(COC(=O)c1cc([N+](=O)[O-])ccc1NCCO)Nc1ccc(F)cc1	none
CCC(C(=O)O)n1c(O)c(/C=C2\C=Nc3ccccc32)sc1=S (stereo not given)	GPR151 activ 9.1 | GPR151 confirm inactive | GPR119 ag inactive
Cc1ccc(C2(c3ccccc3)CC(=O)CC(C)(C)S2)cc1 (stereo not given)	none
O=C(NCC1CCCO1)c1cc(Br)ccc1Cl (stereo not given)	none
COc1ccc(C2Oc3c(OC)cccc3C3CC(c4ccco4)=NN32)cc1OC (stereo not given)	GPR151 activ 7.6 | GPR151 confirm inactive | GPR119 ag inactive
Cc1ccc(C(=O)OC2CC(C)CCC2C(C)C)cc1[N+](=O)[O-] (stereo not given)	none
CCOC(=O)c1c(NC(=O)c2ccc(OC)cc2OC)sc2c1CC(C)(C)NC2(C)C	GPR151 activ 5.6 | GPR151 confirm inactive | GPR119 ag inactive
COc1ccc2nc(Cl)c(C3CC(c4ccccc4)=NN3C(=O)CCCC(=O)O)cc2c1 (stereo not given)	GPR151 activ 5.0 | GPR151 confirm inactive | GPR119 ag inactive
O=C1N(C2Cc3ccccc3C2)C[C@@H]2C[C@@H](c3ccc4nsnc4c3)N3CCC[C@@]123	GPR151 activ 9.4 | GPR151 confirm inactive | GPR119 ag inactive

Screening data (PubChem BioAssay)
